Compound activity: PubChem BioAssay, several laboratories
Compounds with a hit are over-represented: about 1.3% of the library has one in this group of screens.
MazF activator: increases E. coli MazEF RNase cleavage of RNA; actives 0.32% (n = 350,000); P0AE70; FAM/BHQ RNA-DNA oligo cleavage fluorescence, 5 h; activation, % at 20 µM; in the data active means activation above about 50%
Target sequence (P0AE70 whole entry, looked up): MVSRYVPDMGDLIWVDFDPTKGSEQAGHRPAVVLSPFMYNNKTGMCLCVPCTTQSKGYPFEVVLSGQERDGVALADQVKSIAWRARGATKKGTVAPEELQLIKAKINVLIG
CCHF vOTU inh: CCHFV vOTU protease inhibition. inhibition, % at 11.5 µM. Pep-AMC fluorescence. actives 0.55% (n = 370,000); in the data active means inhibition above about 30%
SARS 3CLpro inh-1: SARS-CoV 3CLpro protease inhibition | P0C6X7 | actives 0.14% (n = 290,000) | AID 1706 | recombinant SARS-CoV 3CLpro, quenched FRET peptide cleavage | inhibition, % at 6 µM; in the data active means inhibition above about 12%
Mtb bLac sens: beta-lactam sensitization of Mtb H37Rv; M. tuberculosis H37Rv growth with meropenem, percent inhibition; inhibition, % at 25 µM; actives 0.27% (n = 330,000); call rule not given here;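 further: growth measured after seven days incubation then overnight dye step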
RN4220 kill: S. aureus RN4220 growth inhibition | inhibition, % (concentration not given with the values) | actives 0.33% (n = 330,000) | OD600, 16 h; in the data active means inhibition above about 85%
Sa ugtP lethal: growth inhibition of S. aureus ugtP deletion strain; S. aureus RN4220 ugtP deletion, OD600 growth, 16 h; growth inhibition, % (no concentration beside the values); actives 0.54% (n = 330,000); in the data active means growth inhibition above about 68%
SARS 3CLpro inh-2: confirmation of SARS coronavirus 3C-like protease inhibitors; actives 36% (n = 380); QFRET protease activity assay, 3CLpro; shares compounds with SARS 3CLpro inh-1; inhibition, % at 6 µM; AID 1879; in the data active means inhibition above about 13%
Large screens that a line does not name were inactive (follow-up assays come after a bar, where shown).

CN1C2CCC1/C(=C\c1ccc(F)cc1)C(=O)/C2=C/c1ccc(F)cc1	none
Cc1ccc2[nH]c3c(c2c1)CN(C(=O)CN1c2ccc(F)cc2CCC1C)CC3 (configuration not stated)	SARS 3CLpro inh-1 44 | SARS 3CLpro inh-2 28
COC(=O)C1=C(C)N(Cc2ccccc2)C(=O)NC1CCc1ccccc1 (configuration not stated)	none (no result: MazF activator, CCHF vOTU inh, SARS 3CLpro inh-1, Mtb bLac sens)
COC(=O)CC1COc2ccccc2N1C(=O)/C=C/c1ccccc1 (configuration not stated)	SARS 3CLpro inh-1 46 | SARS 3CLpro inh-2 inactive
CC(C)CC(=O)NC(c1ccccc1Cl)c1c(O)ccc2ccccc12 (configuration not stated)	SARS 3CLpro inh-1 13 | SARS 3CLpro inh-2 inactive
CC(CO)NC(=O)C1CC1C(NP(=O)(c1ccccc1)c1ccccc1)c1ccccc1 (configuration not stated)	none (no result: MazF activator, CCHF vOTU inh, SARS 3CLpro inh-1, Mtb bLac sens)
O=C(Oc1ccc(Br)cc1C(=O)/C=C/c1ccccc1F)c1ccco1	SARS 3CLpro inh-1 22 | SARS 3CLpro inh-2 43
COc1cccc(C(C(=O)NCc2ccco2)N(Cc2ccco2)C(=O)Cn2nnc3ccccc32)c1 (configuration not stated)	SARS 3CLpro inh-1 28 | SARS 3CLpro inh-2 40
COc1ccc(/C(N)=N/OC(=O)CSc2ccccc2)cc1OC	SARS 3CLpro inh-1 13 | SARS 3CLpro inh-2 inactive
COc1c(N2CCN(C(=S)Nc3ccccc3)C(C)C2)c(F)cc2c(=O)c(C(=O)O)cn(C3CC3)c12 (configuration not stated)	none (no result: MazF activator, CCHF vOTU inh, Mtb bLac sens, RN4220 kill, Sa ugtP lethal)
Cc1ccc(N2CCN(N=Cc3sccc3C)CC2)cc1	none (no result: MazF activator, CCHF vOTU inh, SARS 3CLpro inh-1, Mtb bLac sens)
CC(C)CN(CCC(=O)O)CC(C)C	SARS 3CLpro inh-1 14 | SARS 3CLpro inh-2 inactive
O=C(NCCc1ccccc1)C(=O)NCC1OCCN1S(=O)(=O)c1ccc2c(c1)OCCO2 (configuration not stated)	SARS 3CLpro inh-1 15 | SARS 3CLpro inh-2 inactive
CN(C)c1nc(N)nc(-c2nc3ccccc3s2)n1	SARS 3CLpro inh-1 13 | SARS 3CLpro inh-2 inactive
O=c1[nH]nc(NN=Cc2ccc(Cl)cc2Cl)c(=O)[nH]1	none (no result: MazF activator, CCHF vOTU inh, SARS 3CLpro inh-1, Mtb bLac sens)
Oc1oc(-c2ccccc2)nc1C=Nc1ccccn1	none (no result: MazF activator, CCHF vOTU inh, SARS 3CLpro inh-1, Mtb bLac sens)
Cc1nnc(SC(=O)N2c3ccccc3Sc3ccccc32)s1	SARS 3CLpro inh-1 24 | SARS 3CLpro inh-2 38
COC(=O)C1=Nc2ccccc2/C1=C\c1c(O)n(C)c(=O)n(C)c1=O	none
O=C1c2[nH]nc(-c3ccccc3O)c2C(c2ccccc2F)N1Cc1ccco1 (configuration not stated)	SARS 3CLpro inh-1 13, Mtb bLac sens inconclusive | SARS 3CLpro inh-2 inactive
CC(=NNC(=O)c1ccoc1C)c1cccc(NC(=O)C(F)(F)F)c1	none (no result: MazF activator, CCHF vOTU inh, SARS 3CLpro inh-1, Mtb bLac sens)
S=C(Nc1cccnc1)Nc1cccc2cnccc12	none
Cc1cccc(C)c1NC(=O)C1CCCN1S(=O)(=O)c1ccccc1 (configuration not stated)	none
CCCCOc1ccc(CONS(=O)(=O)c2ccc(NC(C)=O)cc2)cc1Cl	SARS 3CLpro inh-1 19 | SARS 3CLpro inh-2 inactive
COC(=O)C1=C(C)NC(=S)NC1c1ccc(-c2ccccc2C(=O)OC)o1 (configuration not stated)	SARS 3CLpro inh-1 13 | SARS 3CLpro inh-2 inactive
N#CC1=C(N)Oc2n[nH]c(-c3ccccc3)c2C12C(=O)Nc1ccccc12 (configuration not stated)	none
O=C(O)CC1SC(NN=Cc2ccc(Br)cc2)NC1=O (configuration not stated)	none (no result: MazF activator, CCHF vOTU inh, SARS 3CLpro inh-1, Mtb bLac sens)
Cc1cc(=O)[nH]c(NN=CC(C)c2ccccc2)n1 (configuration not stated)	none (no result: MazF activator, CCHF vOTU inh, SARS 3CLpro inh-1, Mtb bLac sens)
CC(NC(=O)CCl)c1ccc(Cl)c(Cl)c1 (configuration not stated)	SARS 3CLpro inh-1 20 (no result: RN4220 kill, Sa ugtP lethal) | SARS 3CLpro inh-2 40
COc1ccc(N(C(=O)Cn2nnc3ccccc32)C(C(=O)NCc2ccco2)c2ccc(C)o2)cc1 (configuration not stated)	SARS 3CLpro inh-1 21 | SARS 3CLpro inh-2 26
CC1CCC(=O)N(CC(C)CC#N)CC1 (configuration not stated)	none (no result: MazF activator, CCHF vOTU inh, SARS 3CLpro inh-1, Mtb bLac sens)
O=C(NC(c1ccccc1)C1CC1C(=O)NCc1ccccn1)OCc1ccccc1 (configuration not stated)	none (no result: MazF activator, CCHF vOTU inh, SARS 3CLpro inh-1, Mtb bLac sens)
Cc1ccc(NCSc2ccc(Cl)cc2)cc1	none (no result: SARS 3CLpro inh-1, Mtb bLac sens)
O=C(CN1C(=O)c2ccccc2C1=O)Oc1ccc(F)cc1	SARS 3CLpro inh-1 13 (no result: MazF activator, CCHF vOTU inh, RN4220 kill, Sa ugtP lethal) | SARS 3CLpro inh-2 inactive
COc1cccc(N2C(=O)/C(=C/c3ccc(C)o3)C(=O)NC2=S)c1	SARS 3CLpro inh-1 13 | SARS 3CLpro inh-2 inactive
